Source: PubChem
HttQ103 aggreg: qHTS Multiplex Assay to Identify Dual Action Probes in a Cell Model of Huntington: Aggregate Formation (GFP) | Potency, µM (series often up to 46.1 µM), usual class: inhibitors | 1.1% of 220,000 active | PC12 HttQ103-GFP aggregates, Acumen cytometry, 40 h; note: nearly all actives have a fitted effect of over 60% in size
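Compounds (qHTS titration) were added to PC12 cells expressing an ecdysone-driven HTT exon 1 Q103–GFP fusion after induction with 100 nM tebufenozide. Aggregate formation was measured as GFP objects in cell lysates.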
HTT cytoprotect: qHTS Multiplex Assay to Identify Dual Action Probes in a Cell Model of Huntington: Cytoprotection (ATP). PC12 HTT-Q103 induced, cytoprotection, ATP luminescence, 40 h. 0.14% of 230,000 active. Potency, µM (titrated, usually from 56.4 µM), most hits filed as activators; note: nearly all actives have a fitted effect of over 45% in size
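PC12 cells with ecdysone-inducible HTT exon 1 Q103-GFP, induced with 100 nM tebufenozide and co-treated with library compounds in a dose series (1536-well, 1500 cells/well). Cytoprotection read as ATP content by ATPlite luminescence.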
PINK1 expr mod: A Quantitative High throughput Screen to Identify Chemical Modulators of PINK1 Expression | Potency, µM (highest dose often 76.6 µM), usual class: activators | PINK1 immunofluorescence, high-content cytometry, 24 h | AID 624263, 2012 | 0.2% of 410,000 active; active = well fitted activation curve with a large enough effect; inconclusive = small, poorly fitted or top-dose-only effect; cell line not stated here; note: nearly all actives have a fitted effect of over 65% in size
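PINK1 protein level read as immunofluorescence by microplate cytometer in a fixed, stained stable cell line after 24 h exposure to five compound concentrations, with CCCP as control.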
Epigenetic derep: Quantitative High-Throughput Screen for Regulators of Epigenetic Control; murine LDR cells, GFP reporter derepression, 30 h; Potency, µM (doses to about 53.9 µM), usual class: activators; 0.2% of 280,000 active; note: nearly all actives have a fitted effect of over 60% in size
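Murine LDR cells carrying a silenced, genomically integrated CMV-driven GFP reporter were exposed to compound for 30 hours at 37 C. After PBS washes, GFP-positive cells (20–120 um objects) were counted by laser-scanning microplate cytometry.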
Numbers stand for hits; i = inactive; ? = inconclusive; nt = not tested or not shown; [ ] = remark or other dose. Shown is part of a subset that was picked to be rich in hits. Unless noted, calls come from the whole dose curve; as a rule, active = well fitted curve in the direction sought with a large enough effect; inconclusive = small, poorly fitted or top-dose-only effect, or another doubt; inactive = no such curve, though single readings can be large; an effect the other way counts as inactive or inconclusive.

SMILES | HttQ103 aggreg | HTT cytoprotect | PINK1 expr mod | Epigenetic derep
CNC1=C(N(C(C)=O)c2ccc(Br)cc2)C(=O)c2ccccc2C1=O | 11µM | nt | i | i
CCOC(=O)C1CCN(C(=O)CSc2c3c(nc4ccccc24)CCC3)CC1 | i | i | i | i
O=C1N/C(=C/c2ccc(N3CCCC3)cc2)C(=O)N1c1ccccc1 | ? | nt | ? | 15.8µM
COc1ccc(NC(=O)c2cc(S(=O)(=O)N3CCCC3)ccc2OC)cc1 | nt | nt | ? | i
O=c1cc(CN2CCN(c3ccccc3F)CC2)c2cc3c(cc2o1)CCCC3 | 0.63µM | 1.1µM | i | i
O=C(NC1CCCCCCC1)c1cc(COc2ccc3ncccc3c2)on1 | 3.2µM | i | ? | i
CCSc1nnc(NC(=O)C(C)(C(F)(F)F)C(F)(F)F)s1 | 25.1µM | i | 25.1µM | i
CC1CN(CCOc2ccc(F)cc2)CC(C)O1 (centres undefined) | nt | nt | i | nt
CCn1c(=O)c2sccc2n(CC(=O)NCCC2=CCCCC2)c1=O | nt | nt | i | nt
COc1ccc(CNC(=O)c2csc(Cc3ccc(Cl)cc3)n2)cc1 | ? | i | i | i
CSc1ccc(/C=c2\s/c(=C\C(=O)C(C)(C)C)n(CC(=O)NCCC3=CCCCC3)c2=O)cc1 | i | i[10 µM] | ? | 20µM
CC(C)CCNC(=S)Nc1ccc([N+](=O)[O-])cc1 | 20µM | i[0.074 µM] | ? | i
COc1ccc(/C=C2\SC(=S)N(CCC(=O)N3CCCCC3)C2=O)cc1 | nt | nt | i | nt
CC/C(C)=N/N1C(=O)c2ccccc2NC1(C)CC (centres undefined) | i | i | i | i
Cc1cccc(Nc2nc(-c3ccccc3)c(C(=O)Nc3cccnc3)s2)c1 | 6.3µM | i[10 µM] | i | i
Cc1c(Cl)c([N+](=O)[O-])nn1CC(=O)NC12CC3CC(CC(C3)C1)C2 | i | i | i | i
O=C(Nc1ncc([N+](=O)[O-])s1)C1CC(=O)N(c2ccc(F)cc2)C1 (centres undefined) | nt | nt | i | nt
Fc1ccc(SCCc2ccccn2)cc1 | i[9.22 µM] | i[10 µM] | i | i
N/C(=N\OC(=O)COc1ccccc1)c1cccnc1 | i | i | i | i
O=C(O)c1cccc(-n2cccc2C=C2C(=O)c3ccccc3C2=O)c1 | i | i | i | i
Oc1ccc(CN2CCN(c3ccccc3)CC2)c2cccnc12 | i | i[10 µM] | ? | 3.5µM
O=C(NCCCN1CCOCC1)c1cc(-c2cccs2)on1 | i | i[10 µM] | i | 14µM
Cc1nnc2sc(SCC(=O)N3CCC(C)CC3)nn2c1=O | nt | nt | i | nt
COC(=O)COc1cccc(-n2cnnn2)c1 | i | i | i | i
O=C(CCN1CCN(Cc2ccccc2)CC1)NNC(=O)c1cc2ccccc2o1 | nt | nt | i | nt
SMILES | HttQ103 aggreg | HTT cytoprotect | PINK1 expr mod | Epigenetic derep
CCCCCCCCCCCCCCCCCC(=O)NCCc1ccc(O)c(O)c1 | nt | i | nt | 11µM
CC1CCCN(CC(=O)NC(=O)NC2CCCCC2)C1 (centres undefined) | nt | nt | i | nt
CCOC(=O)N1CC=C2C(C#N)=C(N)C(C#N)(C#N)[C@H](c3ccsc3)[C@H]2C1 | 0.56µM | i | i | i
COc1ccc2sc(NCc3ccccc3)nc2c1 | nt | nt | i | nt
CC(=O)Nc1cc2c(cc1NC(=O)c1cnccn1)OCCO2 | i | i[10 µM] | i | i
CCc1ccc(-c2csc(-c3cc4cc(Br)ccc4oc3=O)n2)cc1 | nt | nt | i | i
CC(NC(=O)COc1ccc(-c2nnco2)cc1)c1ccc(Cl)cc1Cl (centres undefined) | i | i[10 µM] | i | i
O=C(CCC(=O)OCc1ccc([N+](=O)[O-])cc1)Nc1ccc(F)cc1 | i[9.22 µM] | i | i | i
CC(C)(C)Cc1c(-c2ccc(Cl)cc2)nc2ccc(Br)cn12 | nt | nt | 31.6µM | nt
[O-][n+]1onc2c1CCc1c-2nn(-c2ccccc2Cl)[n+]1[O-] | 11µM | i | i | i
CC(C)(C)c1ccc(-c2n[nH]c(=S)n2Cc2ccccc2)cc1 | nt | nt | i | nt
Cc1ccc(-c2cnc3n2CCCCC3)cc1 | i | i[10 µM] | i | i
O=C(Cn1nc(CNc2ccc(Br)cc2)[n+]2c1CCCCC2)c1ccc([N+](=O)[O-])cc1 | i[9.22 µM] | i[10 µM] | 39.8µM | i
Cc1[nH]nc2ncc(C(=O)c3ccccc3O)cc12 | 6.31µM | 20µM | i | i
CCC(C(=O)NNC(=O)c1cnccn1)c1ccccc1 (centres undefined) | 7.9µM | i[10 µM] | i | i
CCOC(=O)N1CCC(N2CCCC(CO)(Cc3cccc(OC)c3)C2)CC1 (centres undefined) | 0.0006µM | nt | i | i
COc1cccc2c1C(=O)c1c(O)c3c(c(O)c1C2=O)C[C@](O)(C(=O)CO)C[C@@H]3O[C@H]1C[C@H](N)[C@@H](O)[C@H](C)O1 | i | i | nt | nt
N#C/C(=N\Nc1cccc(Cl)c1)C(=O)c1ccccc1 | 3.55µM | i | 25.1µM | i
COc1cccc2cc(-c3nc4ccccc4[nH]3)c(=O)oc12 | nt | nt | i | nt
Cc1cccc(N=c2oc3cc(O)ccc3cc2C(N)=O)c1 | 8.9µM | i | i | i
O=C(NCCCNc1ccc(C(F)(F)F)cc1[N+](=O)[O-])c1ccc(F)cc1 | ? | i[10 µM] | i | 17.8µM
COc1ccc(/C=C/c2c(-c3ccc(OC)cc3)sc3ccc(N4CCOCC4)cc23)cc1 | nt | nt | i | nt
CCC(Oc1ccc(F)cc1)C(=O)Nc1nc(-c2ccc(F)cc2)ns1 (centres undefined) | nt | nt | 28.2µM | i
C[C@H](C[C@H](O)[C@H]1OC1(C)C)C1=C2C[C@H](O)C3[C@@]4(C)CCC(=O)C(C)(C)C4CC[C@]3(C)[C@@]2(C)CC1 (some centres undefined) | nt | nt | i | nt
CCN(CC)c1ccc2cc(-c3nc4ccccc4[nH]3)c(=O)oc2c1 | 0.316µM | i[10 µM] | ? | 2.82µM
SMILES | HttQ103 aggreg | HTT cytoprotect | PINK1 expr mod | Epigenetic derep
COc1ccc(NC(=O)c2cn3c4c(ccc(Cl)c4c2=O)OC(C)C3)cc1OC (centres undefined) | nt | nt | i | 18µM
O=C(CN(c1ccc(Cl)c(C(F)(F)F)c1)S(=O)(=O)c1ccccc1)Nc1cccnc1 | nt | nt | i | i
CCOc1ccc(S(=O)(=O)Nc2cc(Cl)ccc2O)cc1 | 22.4µM | i[10 µM] | ? | i
CCN(CC)c1ccc2cc(-c3nc4ccccc4n3C)c(=O)oc2c1 | ? | i | ? | 7.08µM
N#Cc1c(NC(=O)CSCC(=O)O)sc2c1CCCC2 | i | i | i | i
CC(=O)Nc1ccc(NS(=O)(=O)c2ccc3c(c2)CCCN3C(C)=O)cc1 | nt | nt | i | i
O=C1N/C(=C/c2ccc(N3CCOCC3)o2)C(=O)N1c1ccccc1 | ? | i[0.074 µM] | ? | ?
O=C(CC(=O)c1cc(Cl)ccc1O)c1ccccc1 | 11µM | i[10 µM] | nt | i
NC1=NS(=O)(=O)NC1c1ccc(F)cc1 (centres undefined) | i | 3.55µM | i | i
COc1ccc(N(CC(=O)Nc2ccccc2C(=O)NCC(C)C)S(C)(=O)=O)cc1 | i | nt | i | i
CCN(C(=O)c1c(-c2ccccc2Cl)noc1C)C1CCCCC1 | nt | nt | i | nt
O=[N+]([O-])c1ccc(C=CC=Cc2ccccc2)cc1 | nt | nt | 32µM | nt
